PKM2 act: qHTS Assay for Activators of Human Muscle isoform 2 Pyruvate Kinase; Pyruvate kinase PKM (Homo sapiens), P14618; purified PKM2, Kinase-Glo ATP luminescence, activation; response scale: 0% is enzyme alone, no compound; Potency, µM (series often up to 57.5 µM), inactives show at the highest dose activation, actives largely listed as activators; actives 0.34% (n = 260,000); AID 1631, 2009; note: potency is the fitted concentration of half-maximal effect; nearly all actives have a fitted effect of over 55% in size
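ATP formation by purified human PK-M2, quantified via coupled luciferase luminescence after 1 h at room temperature with 0.1 mM ADP and 0.5 mM PEP final.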
CtBP-E1A inh: qHTS Assay for Inhibitors of the CtBP/E1A Interaction. actives 0.49% (n = 340,000). activity change, % (concentration not given with the values). AID 651724, 2012. AlphaScreen GST-E1A/His-CtBP binding, 1536-well; hits give low values. CtBP / adenovirus E1A interaction (AlphaScreen); in the data active = activity change below about -65%; inconclusive = mostly about -30% to -63%
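Protein mix (5X: 125 nM each GST-E1A, His-CtBP) was incubated with pinned compound 2 h at 37 deg C in dark, in 50 mM Tris pH 8.0 buffer with 300 mM NaCl. Glutathione donor and nickel acceptor beads followed; AlphaScreen signal read after 1 h.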
Six1-Eya2 blk: qHTS Assay for Inhibitors of the Six1/Eya2 Interaction; Homeobox protein SIX1 (Homo sapiens) + Protein phosphatase EYA2 (Homo sapiens), …; actives 0.56% (n = 360,000); AID 651725, 2012; AlphaScreen GST-Six1/His-Eya2 binding, biochemical; hits give low values; activity change, % (test concentration not listed); in the data active = activity change below about -65%; inconclusive = mostly about -30% to -63%
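Compounds are tested against tagged Six1 and Eya2 proteins bridged by glutathione donor and nickel acceptor beads; after a one-hour incubation at 37 °C without light, AlphaScreen emission is recorded.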
RORg inh: qHTS for inhibitors of ROR gamma transcriptional activity. Nuclear receptor ROR-gamma (Mus musculus), P51450. Drosophila S2 Gal4-RORgamma UAS-luciferase reporter, 20 h. Potency, µM (highest dose often 53.6 µM), without a hit: at the top dose activity change, negative = inhibition, most hits filed as inhibitors. actives 5.4% (n = 310,000). AID 2551, 2010; note: potency is the fitted concentration of half-maximal effect; nearly all actives have a fitted effect of over 60% in size
Target sequence (P51450 whole entry, looked up, the tested form may be a part): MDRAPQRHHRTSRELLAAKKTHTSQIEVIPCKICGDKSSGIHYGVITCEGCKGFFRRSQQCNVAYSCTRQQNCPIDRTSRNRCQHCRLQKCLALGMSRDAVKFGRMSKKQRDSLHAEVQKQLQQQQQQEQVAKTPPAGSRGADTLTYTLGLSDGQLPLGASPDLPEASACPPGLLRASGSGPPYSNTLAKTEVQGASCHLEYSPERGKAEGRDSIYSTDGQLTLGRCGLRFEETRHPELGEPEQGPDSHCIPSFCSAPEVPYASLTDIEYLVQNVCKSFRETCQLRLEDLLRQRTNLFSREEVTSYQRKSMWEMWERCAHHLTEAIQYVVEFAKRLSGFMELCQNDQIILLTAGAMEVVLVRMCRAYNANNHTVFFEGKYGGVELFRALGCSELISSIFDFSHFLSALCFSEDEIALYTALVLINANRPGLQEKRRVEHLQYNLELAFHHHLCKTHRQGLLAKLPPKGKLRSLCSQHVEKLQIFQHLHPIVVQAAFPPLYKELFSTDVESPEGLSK
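Stable Schneider cell line, Gal4 DNA-binding domain fused to ROR gamma, UAS-luciferase. Cmpd 1 hr RT → CuSO4 700 uM final → 20 hr RT → luciferase reagent 10 min → luminescence.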
Gal4-VP16 FLuc: VP16 counterscreen qHTS for inhibitors of ROR gamma transcriptional activity; Potency, µM (top dose mostly 53.6 µM), for inactives: at the highest dose activity, negative = inhibition, actives largely listed as inhibitors; Drosophila S2 Gal4-VP16 UAS-luciferase, luminescence, 20 h; actives 3.5% (n = 310,000);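 note: Gal4-VP16 expression switched on by copper sulfate through the metallothionein promoter; potency is the fitted concentration of half-maximal effect; nearly all actives have a fitted effect of over 50% in size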
Numbers without * were called inactive; ? = inconclusive; . = not tested or not shown; [ ] = remark or other dose. Rows were chosen to be rich in hits. Some 5.6% of all compounds tested hit in one or more screens of this group. Unless noted, calls come from the whole dose curve; as a rule, active = well fitted curve in the direction sought with a large enough effect; inconclusive = small, poorly fitted or top-dose-only effect, or another doubt; inactive = no such curve, though single readings can be large; an effect the other way counts as inactive or inconclusive. % is set by controls: 0 for no effect and ±100 for the full control effect.

SMILES	PKM2 act	CtBP-E1A inh	Six1-Eya2 blk	RORg inh	Gal4-VP16 FLuc
COc1ccccc1CN(C)C(=O)COC(=O)c1cc(C)oc1C	.	-2.2	3.5	.	.
COc1cc2c(cc1C1NC(=S)NC(C)=C1C(N)=O)CCCC2 (stereo not drawn)	-2.1%	0.0	13.2	2.82µM*	-2.2%
c1ccc(-c2nc(CSc3n[nH]c(-c4cccs4)n3)cs2)cc1	-11.8%	-3.8	-3.0	31.6µM*	4.7%
C=CCn1c(-c2cc(OC)cc(OC)c2)n[nH]c1=S	-1.9%	-0.5	-1.6	?	?
Cc1sc2nc3ccc(NCc4ccco4)nn3c(=O)c2c1C	18.2%	?	-66.0*	8.7%	-1.8%
Fc1ccc(Br)cc1C1C=C(c2ccc(Br)cc2)Nc2ncnn21 (stereo not drawn)	2.1%	6.3	-1.0	6.31µM*	?
CCn1c(SCC(=O)NNC(=S)Nc2ccccc2)nnc1-c1ccc(Cl)cc1	-1.3%	-6.8	-7.8	3.98µM*	1.26µM*
O=C(NC(=S)NC1CCCCCCCCCCC1)c1cccnc1	-7.2%	-0.8	3.2	0.0%	-11.3%
COC(=O)CSc1cc(C)nc2ccc(OC)cc12	-15.6%	1.6	5.7	-10.2%	-3.9%
CCC(=O)NC1=C(NC(C)c2ccccc2)C(=O)c2ccccc2C1=O (stereo not drawn)	-4.5%	-6.2	-8.6	-23.5%	?
Fc1cccc(C2NC(=S)NC3=C2N2CCC3CC2)c1 (stereo not drawn)	-5.0%	-12.7	4.7	-34.6%	-9.3%
S=C(Nc1ccc(Oc2ccccc2)cc1)NC1CCCC1	-0.7%	-2.7	1.4	5.01µM*	5.01µM*
C=CCN1C(=O)/C(=C/c2ccc(OC)cc2)S/C1=N/c1nccs1	0.3%	6.6	3.6	5.01µM*	-24.9%
O=[N+]([O-])c1ccc(NN=Cc2ccc(O)cc2O)nc1	.	-74.3*	-69.3*	.	.
CCOC(=O)Cc1c(C)nc2c(-c3ccccc3)c(-c3ccccc3)[nH]n2c1=O	-1.0%	?	-75.2*	12.6µM*	?
C/C(=N\NC(=O)c1cc(O)cc(O)c1)c1ccc(NC(=O)Cc2ccccc2)cc1	28.1%	-89.0*	-88.9*	?	26.4%
Cc1cccc(NC(=S)N=Nc2c(O)n(CN3CCOCC3)c3ccccc23)c1C	4.5%	.	-8.8	0.708µM*	1.12µM*
CCOc1ccc(C(=O)NCc2ccco2)cc1Cl	-0.3%[11.5 µM]	3.0	-6.3	15.2%	6.0%
CC(C)CCN1NC2(CCCC(C)C2)NC1=S (stereo not drawn)	3.3%	-3.6	0.3	7.08µM*	-29.7%
Cc1cc(CNC(=O)c2cccc([N+](=O)[O-])c2C)c2ccccc2n1	.	3.8	-3.8	-25.7%	10µM*
CCOC(=S)SCC(=O)Nc1nc(-c2ccccc2)cs1	5.0%	-2.1	-9.6	?	?
CCCCCCN(C(=O)CCCCCN1C(=O)NC(c2ccc([N+](=O)[O-])cc2)C(C(=O)OCc2ccccc2)=C1C)C(C(=O)NCCCC)C1CCCCC1 (stereo not drawn)	.	-3.5	-0.8	.	.
N/C(=N/O)c1nc(N2CCCC2)nc(N2CCCC2)n1	.	5.3	0.0	.	.
CC(C)(C)c1cc[n+](C2=C([O-])c3ccccc3C(=O)/C2=N\S(=O)(=O)c2ccccc2)cc1	-0.1%	0.6	8.5	5.62µM*	6.31µM*
N#CCCCS(=O)(=O)c1nc2ccccc2s1	.	.	.	-18.3%	-4.1%
CCOC(=O)c1c(C)[nH]c(=S)c(C#N)c1-c1ccc(OC)cc1	1.7%	6.6	-2.5	12.6µM*	?
COc1cccc(-c2nc(C(=O)NCC3CCCO3)cc3c2[nH]c2ccccc23)c1 (stereo not drawn)	-0.1%	-1.5	-9.3	?	-12.0%
CCOc1cc(/C=N/NC(=O)c2ccccn2)ccc1OC(=O)c1ccc(F)cc1	6.2%	-4.3	-15.4	17.8µM*	?
Cc1csc(NC(=O)c2ccccc2C(=O)O)n1	-1.8%	-6.7	0.8	11.6%	5.2%
O=C(O)[C@H](Cc1ccccc1)NC(=O)N1CCOCC1	1.3%	6.1	6.3	5.01µM*	-0.5%
